# Measurements from publication PMC7862700, “An all-to-all approach to the identification of sequence-specific readers for epigenetic DNA modifications on cytosine”.
# Tests used:
# Experiment in all cases: DAPPL (digital affinity profiling via proximity ligation, sequencing); 10 mM Tris-HCl pH 7.5, 50 mM NaCl, 1 mM DTT, 4% glycerol, room temperature, 30 min; GST-TFs on glutathione beads, 16-mer random dsDNA library, 0.1% formaldehyde crosslink after washing; high values mean tight binding
# [1] = biological target: T1, FLI1 (Homo sapiens, UniProt Q01543 1-452); conditions: protein: recombinant; tags: N-terminal GST; dsDNA, one strand shown
# T1 sequence: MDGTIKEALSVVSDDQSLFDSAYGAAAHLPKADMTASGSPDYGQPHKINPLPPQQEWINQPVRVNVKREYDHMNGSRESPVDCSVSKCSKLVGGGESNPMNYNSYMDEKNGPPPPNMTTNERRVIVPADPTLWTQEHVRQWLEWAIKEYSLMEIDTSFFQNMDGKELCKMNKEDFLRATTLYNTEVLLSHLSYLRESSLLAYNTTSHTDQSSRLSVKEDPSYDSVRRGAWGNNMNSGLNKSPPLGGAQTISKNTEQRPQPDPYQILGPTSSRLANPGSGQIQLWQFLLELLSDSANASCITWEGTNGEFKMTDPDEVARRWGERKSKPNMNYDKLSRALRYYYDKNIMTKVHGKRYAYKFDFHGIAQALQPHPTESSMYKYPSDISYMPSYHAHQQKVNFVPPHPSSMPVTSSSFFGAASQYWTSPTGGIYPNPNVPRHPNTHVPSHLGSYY
# Method in brief: (§1)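 Pools were built from human transcription factors expressed in yeast as GST fusions, captured on glutathione beads and DNA-barcoded, along with a tag-only sample. Incubation with 200 nmole of a 16-mer random double-stranded DNA library lasted 30 min at room temperature in Tris/NaCl/DTT/glycerol buffer, and was followed by washing, 0.1% formaldehyde crosslinking, proximity ligation, PCR amplification and Illumina NextSeq500 sequencing. Binding signal is the quotient of each hexamer's read frequency for a factor and its frequency for the tag-only sample.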
# [2] = biological target: T2, ELK1 (Homo sapiens, UniProt P19419 1-428); conditions: protein: recombinant; tags: N-terminal GST; dsDNA, one strand shown
# T2 sequence: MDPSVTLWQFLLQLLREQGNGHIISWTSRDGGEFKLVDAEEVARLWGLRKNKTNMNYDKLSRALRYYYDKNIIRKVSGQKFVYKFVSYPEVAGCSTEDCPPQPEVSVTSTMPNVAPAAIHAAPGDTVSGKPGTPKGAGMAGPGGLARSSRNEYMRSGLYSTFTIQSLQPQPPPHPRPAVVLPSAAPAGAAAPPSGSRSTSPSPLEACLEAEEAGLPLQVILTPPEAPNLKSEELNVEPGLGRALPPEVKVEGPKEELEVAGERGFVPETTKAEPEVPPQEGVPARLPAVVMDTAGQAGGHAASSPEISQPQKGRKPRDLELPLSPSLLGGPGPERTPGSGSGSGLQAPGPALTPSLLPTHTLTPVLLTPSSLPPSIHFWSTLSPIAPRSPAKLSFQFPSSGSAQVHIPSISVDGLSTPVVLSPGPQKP
# Method in brief: as §1
# [3] = biological target: T3, GABPA (Homo sapiens, UniProt Q06546 1-454); conditions: protein: recombinant; tags: N-terminal GST; dsDNA, one strand shown
# T3 sequence: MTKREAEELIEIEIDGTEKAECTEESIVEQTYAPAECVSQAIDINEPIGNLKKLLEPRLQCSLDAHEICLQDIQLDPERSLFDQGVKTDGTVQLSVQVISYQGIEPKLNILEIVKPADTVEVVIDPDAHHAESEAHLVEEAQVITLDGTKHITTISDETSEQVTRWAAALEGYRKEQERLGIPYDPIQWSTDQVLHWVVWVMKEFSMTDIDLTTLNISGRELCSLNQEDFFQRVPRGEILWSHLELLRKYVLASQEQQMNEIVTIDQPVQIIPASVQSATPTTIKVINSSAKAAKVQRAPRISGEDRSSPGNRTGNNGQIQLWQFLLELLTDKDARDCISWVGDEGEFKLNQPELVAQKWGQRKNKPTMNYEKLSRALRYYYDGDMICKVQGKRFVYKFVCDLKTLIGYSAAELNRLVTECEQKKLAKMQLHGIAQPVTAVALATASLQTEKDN
# Method in brief: as §1
# [4] = biological target: T4, ERG (Homo sapiens, UniProt P11308 1-479); conditions: protein: recombinant; tags: N-terminal GST; dsDNA, one strand shown
# T4 sequence: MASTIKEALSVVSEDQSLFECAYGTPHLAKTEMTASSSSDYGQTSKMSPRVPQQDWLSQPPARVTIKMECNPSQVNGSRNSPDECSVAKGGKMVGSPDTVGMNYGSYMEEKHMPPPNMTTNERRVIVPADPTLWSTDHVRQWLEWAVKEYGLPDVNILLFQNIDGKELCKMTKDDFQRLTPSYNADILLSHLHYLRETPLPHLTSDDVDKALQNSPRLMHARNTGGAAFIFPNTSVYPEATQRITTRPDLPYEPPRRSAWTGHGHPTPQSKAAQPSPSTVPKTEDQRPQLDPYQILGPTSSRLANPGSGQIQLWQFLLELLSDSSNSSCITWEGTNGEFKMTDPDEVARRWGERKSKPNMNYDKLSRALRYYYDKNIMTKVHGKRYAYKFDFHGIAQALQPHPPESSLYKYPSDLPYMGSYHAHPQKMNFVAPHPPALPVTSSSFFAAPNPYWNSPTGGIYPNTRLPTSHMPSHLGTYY
# Method in brief: as §1
# [5] = biological target: ELF1 (Homo sapiens, UniProt P32519 1-619); conditions: protein: recombinant; tags: N-terminal GST; dsDNA, one strand shown
# Method in brief: as §1
# [6] = biological target: T5, EHF (Homo sapiens, UniProt Q9NZC4 1-300); conditions: protein: recombinant; tags: N-terminal GST; dsDNA, one strand shown
# T5 sequence: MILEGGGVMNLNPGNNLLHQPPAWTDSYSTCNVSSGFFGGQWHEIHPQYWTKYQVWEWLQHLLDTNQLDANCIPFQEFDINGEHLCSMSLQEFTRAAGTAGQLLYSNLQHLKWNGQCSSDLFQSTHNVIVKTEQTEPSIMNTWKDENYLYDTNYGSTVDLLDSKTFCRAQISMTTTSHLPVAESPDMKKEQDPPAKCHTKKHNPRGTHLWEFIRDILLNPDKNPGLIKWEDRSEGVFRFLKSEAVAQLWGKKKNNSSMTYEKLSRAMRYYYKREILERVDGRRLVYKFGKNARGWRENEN
# Method in brief: as §1
# [7] = biological target: SPI1 (Homo sapiens, UniProt P17947 1-270); conditions: protein: recombinant; tags: N-terminal GST; dsDNA, one strand shown
# Method in brief: as §1
# [8] = biological target: T6, ELK3 (Homo sapiens, UniProt P41970 1-407); conditions: protein: recombinant; tags: N-terminal GST; dsDNA, one strand shown
# T6 sequence: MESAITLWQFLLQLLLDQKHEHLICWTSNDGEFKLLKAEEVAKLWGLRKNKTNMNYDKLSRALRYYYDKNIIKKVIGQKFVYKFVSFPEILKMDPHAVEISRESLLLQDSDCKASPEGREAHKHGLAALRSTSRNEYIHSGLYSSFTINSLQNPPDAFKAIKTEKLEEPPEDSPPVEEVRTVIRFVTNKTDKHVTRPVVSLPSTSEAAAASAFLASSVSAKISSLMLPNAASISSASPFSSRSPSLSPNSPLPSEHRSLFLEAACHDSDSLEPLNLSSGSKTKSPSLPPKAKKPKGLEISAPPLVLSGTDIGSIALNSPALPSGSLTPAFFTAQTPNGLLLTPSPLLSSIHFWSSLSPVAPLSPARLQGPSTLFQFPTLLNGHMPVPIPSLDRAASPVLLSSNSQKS
# Method in brief: as §1
# [9] = biological target: T7, FEV (Homo sapiens, UniProt Q99581 1-238); conditions: protein: recombinant; tags: N-terminal GST; dsDNA, one strand shown
# T7 sequence: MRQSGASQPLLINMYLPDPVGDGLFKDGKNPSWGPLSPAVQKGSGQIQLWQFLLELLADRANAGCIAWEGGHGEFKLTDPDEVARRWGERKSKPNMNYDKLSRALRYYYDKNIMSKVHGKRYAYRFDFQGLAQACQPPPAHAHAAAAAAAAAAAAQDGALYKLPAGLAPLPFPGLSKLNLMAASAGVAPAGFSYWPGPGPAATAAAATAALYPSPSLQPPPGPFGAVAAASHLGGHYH
# Method in brief: as §1
# [10] = biological target: ETV5 (Homo sapiens, UniProt P41161 1-510); conditions: protein: recombinant; tags: N-terminal GST; dsDNA, one strand shown
# Method in brief: as §1
# [11] = biological target: HSF1 (Homo sapiens, UniProt Q00613 1-529); conditions: protein: recombinant; tags: N-terminal GST; chain copies: 3; dsDNA, one strand shown
# Method in brief: as §1
# [12] = biological target: T8, SPIC (Homo sapiens, UniProt Q8N5J4 1-248); conditions: protein: recombinant; tags: N-terminal GST; dsDNA, one strand shown
# T8 sequence: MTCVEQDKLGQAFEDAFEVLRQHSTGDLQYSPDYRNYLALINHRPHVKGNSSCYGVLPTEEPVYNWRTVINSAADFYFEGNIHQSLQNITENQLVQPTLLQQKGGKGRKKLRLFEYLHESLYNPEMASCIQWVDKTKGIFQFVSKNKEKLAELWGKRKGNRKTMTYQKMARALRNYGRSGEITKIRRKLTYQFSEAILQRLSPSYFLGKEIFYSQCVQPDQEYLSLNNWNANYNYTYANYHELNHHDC
# Method in brief: as §1
# [13] = biological target: ELF4 (Homo sapiens, UniProt Q99607 1-663); conditions: protein: recombinant; tags: N-terminal GST; dsDNA, one strand shown
# Method in brief: as §1
# [14] = biological target: T9, ELK4 (Homo sapiens, UniProt P28324-2 1-405); conditions: protein: recombinant; tags: N-terminal GST; dsDNA, one strand shown
# T9 sequence: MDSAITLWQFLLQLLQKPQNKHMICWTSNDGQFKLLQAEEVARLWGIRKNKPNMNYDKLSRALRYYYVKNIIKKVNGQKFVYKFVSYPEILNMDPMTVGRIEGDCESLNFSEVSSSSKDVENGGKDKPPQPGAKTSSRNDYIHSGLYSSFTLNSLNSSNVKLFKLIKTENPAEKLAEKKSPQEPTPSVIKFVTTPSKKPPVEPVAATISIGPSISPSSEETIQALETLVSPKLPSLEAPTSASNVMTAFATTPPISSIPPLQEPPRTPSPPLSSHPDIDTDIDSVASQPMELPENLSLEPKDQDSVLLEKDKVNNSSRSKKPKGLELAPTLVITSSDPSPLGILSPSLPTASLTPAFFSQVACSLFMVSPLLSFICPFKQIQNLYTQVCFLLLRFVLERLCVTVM
# Method in brief: as §1
# [15] = biological target: T10, ETV2 (Homo sapiens, UniProt O00321 1-342); conditions: protein: recombinant; tags: N-terminal GST; dsDNA, one strand shown
# T10 sequence: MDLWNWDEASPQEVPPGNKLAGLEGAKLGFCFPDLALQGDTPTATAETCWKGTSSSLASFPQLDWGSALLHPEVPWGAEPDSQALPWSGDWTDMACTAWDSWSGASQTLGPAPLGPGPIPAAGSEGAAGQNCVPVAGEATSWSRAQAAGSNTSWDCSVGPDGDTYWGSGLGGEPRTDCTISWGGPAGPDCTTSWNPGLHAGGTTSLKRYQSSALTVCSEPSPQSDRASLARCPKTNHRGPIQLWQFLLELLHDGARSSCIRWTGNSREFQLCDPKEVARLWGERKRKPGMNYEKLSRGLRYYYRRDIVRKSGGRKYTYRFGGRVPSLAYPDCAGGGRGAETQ
# Method in brief: as §1
# [16] = biological target: T11, ELF3 (Homo sapiens, UniProt P78545 1-371); conditions: protein: recombinant; tags: N-terminal GST; dsDNA, one strand shown
# T11 sequence: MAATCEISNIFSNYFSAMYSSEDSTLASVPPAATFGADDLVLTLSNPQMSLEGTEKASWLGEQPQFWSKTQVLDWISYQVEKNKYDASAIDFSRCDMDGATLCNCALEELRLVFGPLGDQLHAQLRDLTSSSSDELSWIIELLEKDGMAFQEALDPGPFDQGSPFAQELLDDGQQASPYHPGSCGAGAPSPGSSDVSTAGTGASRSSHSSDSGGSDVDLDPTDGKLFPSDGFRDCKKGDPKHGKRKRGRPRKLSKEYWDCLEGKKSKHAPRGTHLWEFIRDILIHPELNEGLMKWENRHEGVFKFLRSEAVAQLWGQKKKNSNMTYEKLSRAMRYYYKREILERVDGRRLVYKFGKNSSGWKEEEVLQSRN
# Method in brief: as §1
# [17] = biological target: CRX (Homo sapiens, UniProt O43186 1-299); conditions: protein: recombinant; tags: N-terminal GST; dsDNA, one strand shown
# Method in brief: as §1
# [18] = biological target: ETV1 (Homo sapiens, UniProt P50549 1-477); conditions: protein: recombinant; tags: N-terminal GST; dsDNA, one strand shown
# Method in brief: as §1
# Chain of ELF4 (Q99607 whole entry): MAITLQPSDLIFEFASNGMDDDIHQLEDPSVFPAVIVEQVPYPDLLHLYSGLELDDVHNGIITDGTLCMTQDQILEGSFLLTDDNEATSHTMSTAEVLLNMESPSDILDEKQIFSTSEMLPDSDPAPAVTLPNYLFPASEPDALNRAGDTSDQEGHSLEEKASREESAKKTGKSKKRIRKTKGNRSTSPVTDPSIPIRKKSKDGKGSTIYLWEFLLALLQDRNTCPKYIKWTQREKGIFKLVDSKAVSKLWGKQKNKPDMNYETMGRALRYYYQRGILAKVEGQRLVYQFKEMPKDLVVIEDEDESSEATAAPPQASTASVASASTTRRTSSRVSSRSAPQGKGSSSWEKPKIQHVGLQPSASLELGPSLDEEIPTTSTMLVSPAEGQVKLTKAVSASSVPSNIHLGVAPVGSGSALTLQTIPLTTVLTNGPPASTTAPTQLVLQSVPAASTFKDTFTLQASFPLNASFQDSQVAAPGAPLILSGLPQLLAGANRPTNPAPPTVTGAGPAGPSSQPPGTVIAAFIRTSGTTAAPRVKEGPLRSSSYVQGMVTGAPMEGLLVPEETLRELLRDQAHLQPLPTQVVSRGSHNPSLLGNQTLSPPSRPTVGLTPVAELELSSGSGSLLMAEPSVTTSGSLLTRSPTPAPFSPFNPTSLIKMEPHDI
# Chain of ETV1 (P50549 whole entry): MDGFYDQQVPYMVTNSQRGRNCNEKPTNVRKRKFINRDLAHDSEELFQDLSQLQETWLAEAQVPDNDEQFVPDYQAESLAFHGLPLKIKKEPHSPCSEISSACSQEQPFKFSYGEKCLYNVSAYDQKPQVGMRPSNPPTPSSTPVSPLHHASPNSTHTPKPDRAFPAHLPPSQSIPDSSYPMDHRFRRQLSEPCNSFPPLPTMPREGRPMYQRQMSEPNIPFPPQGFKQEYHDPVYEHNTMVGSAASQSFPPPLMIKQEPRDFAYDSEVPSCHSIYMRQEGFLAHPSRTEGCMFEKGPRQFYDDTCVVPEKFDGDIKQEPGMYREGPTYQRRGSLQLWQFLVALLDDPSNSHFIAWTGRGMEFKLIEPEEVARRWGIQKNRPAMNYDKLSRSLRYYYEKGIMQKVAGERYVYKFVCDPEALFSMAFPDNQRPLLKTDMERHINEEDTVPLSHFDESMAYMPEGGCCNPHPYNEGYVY
# Chain of HSF1 (Q00613 whole entry): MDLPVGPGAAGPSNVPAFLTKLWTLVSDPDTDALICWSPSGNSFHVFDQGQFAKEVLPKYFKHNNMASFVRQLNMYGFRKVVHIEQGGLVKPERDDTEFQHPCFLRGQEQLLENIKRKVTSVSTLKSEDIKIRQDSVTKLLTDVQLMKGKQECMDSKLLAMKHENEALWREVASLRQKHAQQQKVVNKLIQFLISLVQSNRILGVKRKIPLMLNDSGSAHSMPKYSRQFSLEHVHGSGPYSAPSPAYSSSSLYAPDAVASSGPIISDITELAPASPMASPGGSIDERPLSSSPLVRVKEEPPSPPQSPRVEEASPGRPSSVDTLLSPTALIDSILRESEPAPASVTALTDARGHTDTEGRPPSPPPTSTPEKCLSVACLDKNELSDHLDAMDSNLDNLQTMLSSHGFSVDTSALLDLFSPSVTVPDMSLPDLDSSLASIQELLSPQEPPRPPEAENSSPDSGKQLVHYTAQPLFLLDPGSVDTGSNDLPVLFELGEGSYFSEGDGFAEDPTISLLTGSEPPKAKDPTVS
# Chain of ETV5 (P41161 whole entry): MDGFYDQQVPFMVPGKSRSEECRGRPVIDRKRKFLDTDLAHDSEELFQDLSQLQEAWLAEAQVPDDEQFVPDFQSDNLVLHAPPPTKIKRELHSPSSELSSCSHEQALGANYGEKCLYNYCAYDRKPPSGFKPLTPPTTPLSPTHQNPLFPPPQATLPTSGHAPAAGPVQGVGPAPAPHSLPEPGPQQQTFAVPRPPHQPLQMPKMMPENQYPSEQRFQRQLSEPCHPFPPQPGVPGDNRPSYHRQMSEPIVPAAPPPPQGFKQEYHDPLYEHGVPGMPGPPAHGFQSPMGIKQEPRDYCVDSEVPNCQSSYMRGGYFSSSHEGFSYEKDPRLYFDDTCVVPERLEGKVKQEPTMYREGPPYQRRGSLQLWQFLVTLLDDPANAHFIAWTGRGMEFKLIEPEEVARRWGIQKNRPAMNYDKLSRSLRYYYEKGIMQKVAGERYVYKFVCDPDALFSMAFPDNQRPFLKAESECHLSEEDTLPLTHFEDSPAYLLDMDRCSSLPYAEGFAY
# Chain of CRX (O43186 whole entry): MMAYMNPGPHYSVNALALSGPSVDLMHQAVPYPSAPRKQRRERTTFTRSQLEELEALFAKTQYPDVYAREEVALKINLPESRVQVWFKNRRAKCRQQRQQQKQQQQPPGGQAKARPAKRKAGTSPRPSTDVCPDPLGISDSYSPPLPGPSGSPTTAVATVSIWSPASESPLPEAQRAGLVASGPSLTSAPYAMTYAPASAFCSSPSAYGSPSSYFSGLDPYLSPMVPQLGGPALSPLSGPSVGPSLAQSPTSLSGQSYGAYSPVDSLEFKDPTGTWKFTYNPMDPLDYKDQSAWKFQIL
# Chain of ELF1 (P32519 whole entry): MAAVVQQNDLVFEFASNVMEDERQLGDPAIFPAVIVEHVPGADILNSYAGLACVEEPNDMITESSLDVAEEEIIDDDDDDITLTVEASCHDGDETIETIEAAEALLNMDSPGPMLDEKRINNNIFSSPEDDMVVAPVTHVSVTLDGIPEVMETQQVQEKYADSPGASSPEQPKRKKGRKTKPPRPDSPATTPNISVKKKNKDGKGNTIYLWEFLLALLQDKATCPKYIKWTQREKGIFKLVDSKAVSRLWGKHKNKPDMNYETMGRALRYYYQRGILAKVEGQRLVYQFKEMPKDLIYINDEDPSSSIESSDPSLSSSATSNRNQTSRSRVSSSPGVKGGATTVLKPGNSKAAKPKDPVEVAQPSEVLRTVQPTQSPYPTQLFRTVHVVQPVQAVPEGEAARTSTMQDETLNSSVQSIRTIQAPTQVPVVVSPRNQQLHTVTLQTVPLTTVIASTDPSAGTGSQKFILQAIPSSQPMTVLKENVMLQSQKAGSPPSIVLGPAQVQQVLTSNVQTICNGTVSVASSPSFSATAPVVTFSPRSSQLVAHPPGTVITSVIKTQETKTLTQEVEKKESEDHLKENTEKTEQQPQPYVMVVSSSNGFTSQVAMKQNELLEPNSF
sequence,measurement,setting,value
TTACGT,binding signal,[1],"1.19 fold enrichment (6-mer frequency, TF over GST control)"
same,binding signal,[2],"1.09 fold enrichment (6-mer frequency, TF over GST control)"
same,binding signal,[3],"1.2 fold enrichment (6-mer frequency, TF over GST control)"
same,binding signal,[4],"1.07 fold enrichment (6-mer frequency, TF over GST control)"
same,binding signal,[5],"1.07 fold enrichment (6-mer frequency, TF over GST control)"
same,binding signal,[6],"1.1 fold enrichment (6-mer frequency, TF over GST control)"
same,binding signal,[7],"1.09 fold enrichment (6-mer frequency, TF over GST control)"
same,binding signal,[8],"1.05 fold enrichment (6-mer frequency, TF over GST control)"
same,binding signal,[9],"1.04 fold enrichment (6-mer frequency, TF over GST control)"
same,binding signal,[10],"1.19 fold enrichment (6-mer frequency, TF over GST control)"
same,binding signal,[11],"1.21 fold enrichment (6-mer frequency, TF over GST control)"
same,binding signal,[12],"1.07 fold enrichment (6-mer frequency, TF over GST control)"
same,binding signal,[13],"1.11 fold enrichment (6-mer frequency, TF over GST control)"
same,binding signal,[14],"1.12 fold enrichment (6-mer frequency, TF over GST control)"
same,binding signal,[15],"1.2 fold enrichment (6-mer frequency, TF over GST control)"
same,binding signal,[16],"1.14 fold enrichment (6-mer frequency, TF over GST control)"
same,binding signal,[17],"1.74 fold enrichment (6-mer frequency, TF over GST control)"
same,binding signal,[18],"1.06 fold enrichment (6-mer frequency, TF over GST control)"
